Only a selection was taken, and hits are over-represented in it overall.
Pf Dd2 growth: qHTS Primary assay for Inhibitors of Plasmodium falciparum Dd2 growth in vitro; 4.3% of 120,000 active; Potency, µM (doses to about 28.9 µM), usual class: inhibitors; P. falciparum Dd2 growth, SYBR Green, 72 h; active = well fitted inhibition curve with a large enough effect; note: nearly all actives have a fitted effect of over 65% in size
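Infected erythrocytes (Dd2, 0.3% parasitemia, 2.5% hematocrit final) are added to compound in RPMI-1640/Albumax II medium, grown 72 h at 37C in low oxygen, then lysed with saponin/Triton-X containing SYBR Green and read by fluorescence.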
Large screens that a line does not name were inactive.

O=C(NC1CCCC1)C1c2ccccc2C(=O)N(C2CCCC2)C12CCCCC2 (stereo unspecified)	Pf Dd2 growth 10µM
CCn1c2ccc(F)cc2c2nnc(SCCN3CCCCC3)nc21	Pf Dd2 growth 13µM
COc1cccc(CN2CCc3nc(N4CCN(C)CC4)ncc3C2)c1	none
CCOc1ccc2c(c1)c(=O)c(S(=O)(=O)c1ccc(F)cc1)cn2CC(=O)Nc1ccccc1C	none
CCOc1ccccc1CN(CCc1ccc2c(c1)OCO2)Cc1cc(OC)c(OC)cc1OC	Pf Dd2 growth 3.98µM
COc1cccc2cc(-c3nc(Nc4cccc(C)c4C)sc3C)c(=O)oc12	none
Cn1c(=O)n(C)c2cc(N3CCCC3)c(NC(=O)Nc3ccccc3)cc21	none
Cc1cc(C)cc(OCC(=O)Nc2ccc(-c3nc4ncccc4o3)cc2C)c1	none
COc1ccc(NC(=O)c2c(NCc3ccc(C)o3)sc3c2CCCCC3)c(OC)c1	Pf Dd2 growth 11µM
O=c1c2c3c(nn2ccn1Cc1cc(=O)n2ccccc2n1)CCCC3	none
CN(C)c1nc2c(c(=O)[nH]1)CCN(Cc1ccc(Cl)cc1)CC2	none
CN(C)c1ccc(-c2nc(-c3nnn4c3COC(c3ccccc3Cl)C4)no2)cc1 (stereo unspecified)	none
C[S+](=O)([O-])N1CCC(Cn2ccc3c(N4CCOCC4)nc(-c4cccc5[nH]ccc45)cc32)CC1	none
Cc1nc2c(-c3ccccc3)c(C)[nH]n2c(=O)c1Cc1ccc(Br)cc1	Pf Dd2 growth 7.9µM
COc1ccc2c(c1)OCC(CNC(=O)c1cc(-c3ccncc3)n[nH]1)C2 (stereo unspecified)	Pf Dd2 growth 13µM
C#CC(C)(CC)NC(=O)c1cnn2c(C(F)F)cc(-c3ccccc3OC)nc12 (stereo unspecified)	none
O=c1c2c(CO)c(-c3ccccc3)nn2ccn1Cc1cccc(F)c1	none
CCOc1ccc(NC(=O)c2ccc3c(c2)N(CC)C2CCCCN2C3=O)cc1 (stereo unspecified)	Pf Dd2 growth 5µM
CCN1CCN(Cc2c(O)ccc3c(C)c(-c4ccc(OC)cc4)c(=O)oc23)CC1	Pf Dd2 growth 5µM
COC(=O)c1c(NC(=O)c2ccc(S(=O)(=O)N3CCCCC3)cc2)sc2c1CCN(C)C2	Pf Dd2 growth 10µM
COCCN1CCCCCC(O)c2cc(C(=O)N3CCOCC3)ccc21 (stereo unspecified)	none
O=[S+]1([O-])NC2(CCN(Cc3cccs3)C2)COc2ccncc21 (stereo unspecified)	none
CCOC(=O)c1cccc(Nc2cc(-c3ccccc3)ncn2)c1	none
O=C(CCn1ccn2nc3c(c2c1=O)CCCC3)Nc1ccc(F)cc1	none
CC(C)CCNC(=O)C1(CCO)CCN(c2ncccn2)C1 (stereo unspecified)	none
CCCCc1ccc(NC(=O)c2ccc3c(c2)N(S(C)(=O)=O)CC3)cc1	none
CCOC(=O)c1c(Nc2cccc(C)c2)nnc(-c2ccccc2)c1-c1ccccc1	none
Cc1nc(N2CCC(NC(=O)c3ccccn3)CC2)cc(C(F)(F)F)n1	none
O=C1CCSC2(C(=O)N(Cc3ccc(F)cc3)c3ccccc32)N1c1ccc(F)c(F)c1 (stereo unspecified)	none
CCCCC1C=CCN1S(=O)(=O)c1cccc(C(=O)NCC(F)(F)F)c1 (stereo unspecified)	none
Cc1ccc(Cl)cc1N1CCN(C(=O)CCc2nnc3n(C)c(=O)c4ccccc4n23)CC1	none
COc1ccc(CN2C(=O)c3oc4ccccc4c(=O)c3C2c2ccc(O)cc2)cc1 (stereo unspecified)	none
Cc1ccc([S+](=O)([O-])N2CCc3nc(C)nc(-c4ccc(Cl)cc4)c3CC2)cc1	none
CN(Cc1cccn1C)CC1CC1	none
Cn1cc(CN2CCOC[C@H]2c2ncc(C(C)(C)C)[nH]2)c2ccccc21	Pf Dd2 growth 10µM
O=C([C@@H]1C[C@H](Oc2ccccc2)CN1C(=O)Cc1c[nH]c2ccccc12)N1CCOCC1	none
O=C(c1ccc2[nH]ccc2c1)N1CCC2(CC1)Nc1ccccc1NC2=O	none
CCCNC(=O)O[C@@H]1CC[C@]2(C)C(CC[C@@H](O)[C@H]2CC(=O)NCc2ccc(F)cc2)[C@]1(C)CO (stereo partly specified)	none
O=C(Cn1nc2c(cc1=O)CCCCC2)NC1CCCc2c1[nH]c1ccccc21 (stereo unspecified)	none
CCOC(=O)c1c(S(=O)(=O)N2CCC(C(=O)N3CCN(c4ccccc4F)CC3)CC2)c(C)n(C)c1C	none
COc1ccccc1NC(=O)c1c(NC(=O)c2ccccc2Cl)sc2c1CCC2	none
CCN1c2cc(C(=O)Nc3ccc(OC)c(Cl)c3)ccc2C(=O)N2CCCCC21 (stereo unspecified)	none
CCOc1ccc2c(n1)CCN(C(=O)c1ccc(OC)c(OC)c1)C2	none
Cc1ccc(-c2cc3c(ccn3C)c(C(=O)NCc3cccnc3)n2)cn1	none
CCc1nc2c(c(-c3ccc(Cl)cc3)n1)CCN(Cc1ccccc1)CC2	none
CCOC(=O)C1CCN(C(=O)c2ccc3c(=O)n4nc(Nc5ccccc5)sc4nc3c2)CC1	none
COc1ccccc1CNC(=O)c1ccc2c(c1)CCN2S(=O)(=O)c1ccccc1	none
CN(Cc1cccnc1)C(=O)c1c(OCC2CC2)cc(=O)n2c1CCCCC2	none
CNC(=O)[C@@H]1CN(C(=O)c2cc3ccc(OC)cc3[nH]2)C[C@H]1C1CCN(C)CC1	none
Cc1[nH]cnc1CN1CCCC(C(=O)Nc2ccc(-c3cccc(F)c3)cc2)C1 (stereo unspecified)	Pf Dd2 growth 10µM
COc1ccc(C(=O)N2CCC(N3C(=O)C(O)C34CCCCC4)CC2)c(OC)c1 (stereo unspecified)	none
COc1ccc(C2Cn3nnc(-c4nc(C(C)(C)C)no4)c3CO2)cc1 (stereo unspecified)	none
O=C(NC1CCCCC1)C1CCc2sc(C(=O)N3CCCC3)cc2C1 (stereo unspecified)	none
CC(C)(C)CC(=O)NC1CCN(c2cnn(Cc3ccccc3)c(=O)c2)CC1	none
O=C(N[C@H]1CO[C@H]2[C@@H]1OC[C@@H]2n1nnnc1Oc1ccc(-n2cncn2)cc1)C1CCCCC1	none
Cc1cnc(C(=O)NC2C[C@H]3CC[C@@H](C2)N3C(=O)COc2ccc(Cl)cc2C)cn1 (stereo partly specified)	none
C=CCN(CC=C)C(=O)c1ccc(CN2C(=O)NC3(CCS(=O)(=O)CC3)C2=O)cc1	none
CCCCN1CCc2nc(N3CCN(C)CC3)ncc2C1	none
COCCn1ncc(N2CCCC(CC(=O)NCc3cccs3)C2)cc1=O (stereo unspecified)	none
COc1ccc(NC(=O)[C@@H]2C[C@@H](c3ccc(F)cc3)N([S+](=O)([O-])c3ccccc3)C2)cc1	Pf Dd2 growth 8.9µM
COc1ccc(Nc2ncc(-c3ccccc3OC)c3c2OCC3)cc1	none
CC(C)c1nc2nccc(-c3ccsc3)n2n1	none
COCCC(=O)N1CCCCCNC(=O)[C@@H]2CCCC[C@@H]21	none
Cn1ncc(C(=O)N2CCN(c3ccccc3)CC2)c1C1CCN(C(=O)OC(C)(C)C)CC1	none
COC1CCN(C(=O)c2ccnc(-c3nnc4ccc(N(C)C)nn34)c2)CC1	none
COCCN1C(=O)[C@@H]2C[C@@H](CN2C(=O)Cc2ccccc2)Oc2ccccc21	none
COc1ccc2[nH]c3c(c2c1)CCNC31CCN(C(=O)C(C)C)CC1	none
O=c1[nH]ccn1C1CCN(Cc2ccc(OC(F)(F)F)cc2)CC1	none
Cc1ccc2nc(Cl)c3cc(C(=O)N4CCCCC4)sc3c2c1	none
CCCCN(CC)C(=O)C1CCC(CNS(=O)(=O)c2cccc3nsnc23)CC1 (stereo unspecified)	Pf Dd2 growth 2.8µM
COc1ccc(-c2onc(C)c2C(=O)NCc2c(OC)cc(OC)cc2OC)cc1	none
O=c1cc(-c2cccnc2)nc(-c2ccc(CN3CC[C@@H](O)C3)cc2)[nH]1	none
N#Cc1ccccc1S(=O)(=O)N[C@H]1CO[C@H]2[C@@H]1OC[C@H]2OC(=O)Nc1ccc(Oc2ccccc2)cc1	none
